SARS PLP yeast = inhibitors of SARS-CoV papain-like protease in yeast; AID 485353; 330,000 compounds, 0.19% hits; S. cerevisiae expressing SARS-CoV PLpro, growth rescue; Potency, µM (top dose mostly 32.9 µM), without a hit: top-dose activity, positive = growth rescue, hits mostly activators; calls by dose curve; note: potency is the fitted concentration of half-maximal effect; 0% is about no effect; nearly all actives have a fitted effect of over 55% in size
Shiga toxin inh = inhibitors of Shiga toxin in Vero cells; Vero cells, Shiga toxin protein synthesis inhibition reporter; inhibition, % at 38.7 µM; 290,000 compounds, 9.2% hits; AID 2315; in the data active = inhibition mostly above about 28%, no sharp cut-off; inactive = mostly below about 43%; note: 0% is about no effect
AmpC detergent = AmpC beta-lactamase inhibition with detergent present; P00811; AmpC hydrolysis of nitrocefin, absorbance 480 nm, 0.01% Triton; Potency, µM (series often up to 114 µM), inactives show at the highest dose activity change, negative = inhibition, usual class: inhibitors; 370,000 compounds, 0.041% hits; AID 485294;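 note: potency is the fitted concentration of half-maximal effect; 0% = no-compound wells and -100% = no-enzyme wells; nearly all actives have a fitted effect of over 25% in size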
Target sequence (P00811 whole entry, looked up): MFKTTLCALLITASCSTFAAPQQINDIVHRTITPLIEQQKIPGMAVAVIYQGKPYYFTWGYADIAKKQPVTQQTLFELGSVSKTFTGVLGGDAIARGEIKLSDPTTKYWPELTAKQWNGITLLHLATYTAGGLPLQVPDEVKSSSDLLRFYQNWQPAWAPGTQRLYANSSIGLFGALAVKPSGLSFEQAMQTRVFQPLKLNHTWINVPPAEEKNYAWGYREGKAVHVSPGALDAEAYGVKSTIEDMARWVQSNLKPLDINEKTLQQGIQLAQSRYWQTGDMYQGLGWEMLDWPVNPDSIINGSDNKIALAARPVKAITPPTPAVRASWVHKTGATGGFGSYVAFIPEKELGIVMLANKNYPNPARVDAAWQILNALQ
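20 mM phosphate pH 7.0 + 0.01% (detergent screen) or 0.0001% Triton X-100; 5.3 nM AmpC reagent; cpd preinc 15 min RT; nitrocefin (800 uM stock) to start; A480 q20 s × 4 min; Activity was normalised to no-enzyme and no-compound control wells.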
AMA1 RON2 block = AMA1-RON2 (P. falciparum) interaction inhibition | AlphaScreen AMA1-biotinylated RON2 peptide binding | Potency, µM (highest dose often 58.2 µM), for inactives: at the top dose activity change, negative = inhibition, usual class: inhibitors | 360,000 compounds, 0.2% hits | AID 720542;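 note: potency is the fitted concentration of half-maximal effect; 0% = vehicle wells and -100% = peptide control; nearly all actives have a fitted effect of over 45% in size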
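AMA1 (3D7) with his tag at 25 nM final met compounds first, then biotinylated RON2 peptide at 25 nM; detection used donor plus acceptor beads, 10 µg/mL apiece, read by AlphaScreen after 30 min at room temperature.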
Cycloheximide cs = affects cycloheximide protein synthesis inhibition readout, counter-screen | max response, % | 300,000 compounds, 12% hits | cell reporter, cycloheximide protein synthesis inhibition counterscreen; in the data active = max response mostly above about 13%, no sharp cut-off; inactive = mostly below about 14%; note: read at 38.3 µM for the half of the compounds with a filed dose; 0% is about no effect
AmpC no deterg = inhibitors of E. coli AmpC beta-lactamase without detergent. AmpC nitrocefin hydrolysis, absorbance 480 nm, 0.0001% Triton. P00811. Potency, µM (top dose mostly 57.1 µM), without a hit: at the highest dose activity change, negative = inhibition, actives largely listed as inhibitors. AID 485341. 330,000 compounds, 0.52% hits;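 note: potency is the fitted concentration of half-maximal effect; plate controls were no compound for no effect and no enzyme for full effect; nearly all actives have a fitted effect of over 20% in size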
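20 mM phosphate pH 7.0 + 0.01% (detergent screen) or 0.0001% Triton X-100; 5.3 nM AmpC reagent; cpd preinc 15 min RT; nitrocefin (800 uM stock) to start; A480 q20 s × 4 min; Activity was normalised to no-enzyme and no-compound control wells.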
Active calls of the source: *. This is one part of a sample in which hits are shown more often than they occur. Unless noted, calls come from the whole dose curve; as a rule, active = well fitted curve in the direction sought with a large enough effect; inconclusive = small, poorly fitted or top-dose-only effect, or another doubt; inactive = no such curve, though single readings can be large; an effect the other way counts as inactive or inconclusive.

What do the screens show for `O=C(NC1=NCCS1)c1cccc(N2C(=O)c3ccccc3C2=O)c1`?
SARS PLP yeast: -3%; Shiga toxin inh: 16; AmpC detergent: -13%; AMA1 RON2 block: 116%; Cycloheximide cs: -2; AmpC no deterg: -54%

Results for Cc1nn(C)cc1CNC(=O)/C=C/c1cnn(C)c1 ?
SARS PLP yeast: 6%; Shiga toxin inh: 9; AmpC detergent: inconclusive; AMA1 RON2 block: 1%; Cycloheximide cs: -2; AmpC no deterg: -25%

How did O=C(O)C(Cc1c[nH]c2ccccc12)N1Cc2ccccc2C1=O (centres undefined) do in these assays?
SARS PLP yeast: 0%; Shiga toxin inh: 42*; AmpC detergent: 7%; AMA1 RON2 block: 14%; Cycloheximide cs: 28*; AmpC no deterg: -12%

How did COCCNC(=S)Nc1ccc2nc(N3CCOCC3)cc(C)c2c1 do in these assays?
SARS PLP yeast: 0%; Shiga toxin inh: -10; AmpC detergent: inconclusive; AMA1 RON2 block: 5%; Cycloheximide cs: -4; AmpC no deterg: -16%

Results for Cc1ccc(N=Cc2cc(Cc3ccccc3Cl)cc([N+](=O)[O-])c2O)c(O)c1 ?
SARS PLP yeast: -18%; Shiga toxin inh: 55; AmpC detergent: 4%; AMA1 RON2 block: 10µM*; Cycloheximide cs: 31*; AmpC no deterg: -45%

What do the screens show for `NS(=O)(=O)c1ccc(CNC(=O)CNC(=O)c2ccc(F)cc2)cc1`?
SARS PLP yeast: -1%; Shiga toxin inh: 68*; AmpC detergent: 0%; AMA1 RON2 block: 11%; Cycloheximide cs: 15*; AmpC no deterg: -10%

How did C=CCN1C(=O)N(c2ccccc2)C(=O)C1CC(=O)Nc1ccc(OC)cc1 (centres undefined) do in these assays?
SARS PLP yeast: 6%; AmpC detergent: -6%; AMA1 RON2 block: 2%; Cycloheximide cs: 4; AmpC no deterg: -6%

What do the screens show for `O=C(NCc1cccs1)c1nn2cccnc2c1Cl`?
SARS PLP yeast: -2%; Shiga toxin inh: 56; AmpC detergent: inconclusive; AMA1 RON2 block: 4%; Cycloheximide cs: 22*; AmpC no deterg: -13%

Results for COc1cc(C(=S)N2CCCC2)ccc1OCc1ccc(C)cc1 ?
SARS PLP yeast: -2%; Shiga toxin inh: 81*; AmpC detergent: 11%; AMA1 RON2 block: -15%; Cycloheximide cs: 69*; AmpC no deterg: 29%

How did Cc1ccc(OCc2cc(=O)n3ccsc3n2)c(NC(=O)c2ccco2)c1 do in these assays?
AmpC detergent: -2%

What do the screens show for `Cc1cc(C)c2nc(Cl)c(CN(Cc3ccco3)C(=O)Nc3ccccc3C)cc2c1`?
SARS PLP yeast: -17%; Shiga toxin inh: 14; AmpC detergent: 4%; AMA1 RON2 block: -5%; Cycloheximide cs: 10; AmpC no deterg: -36%

How did CCN(CC)c1ccc(N=Cc2ccc(N(CC)CC)cc2O)cc1 do in these assays?
SARS PLP yeast: -2%; Shiga toxin inh: 29; AmpC detergent: inconclusive; AMA1 RON2 block: -26%; Cycloheximide cs: 12; AmpC no deterg: -14%

What do the screens show for `O=C(CSc1nnc(Cc2csc(Nc3cccc(Cl)c3)n2)o1)N1CCc2ccccc21`?
SARS PLP yeast: 6%; Shiga toxin inh: 37; AmpC detergent: -12%; AMA1 RON2 block: -5%; Cycloheximide cs: -4; AmpC no deterg: -37%

How did CC1(C(=O)Nc2ccc3c(c2)OCO3)Cc2c(-c3cccc(C(N)=O)c3)ccnc2O1 (centres undefined) do in these assays?
AMA1 RON2 block: -6%

Results for COc1cccc(C(=O)NC(=S)Nc2ccccc2N2CCCCC2)c1 ?
SARS PLP yeast: inconclusive; Shiga toxin inh: 25; AmpC detergent: 4%; AMA1 RON2 block: 26%; Cycloheximide cs: 4; AmpC no deterg: -23%

What do the screens show for `Cc1cccc(NC(=O)Nc2cc(C)on2)c1`?
Shiga toxin inh: 71*; AmpC detergent: 1%; AMA1 RON2 block: 1%; Cycloheximide cs: 39*

Results for O=C(Nc1ccc(-c2csc(-c3ccccc3)n2)cc1)c1ccccc1Cl ?
SARS PLP yeast: 2%; Shiga toxin inh: 24; AmpC detergent: 0%; AMA1 RON2 block: -8%; Cycloheximide cs: 3; AmpC no deterg: -24%

Results for CCn1c(C)c(C)c2cc(C(=O)N3CCc4ccccc4C3)ccc21 ?
SARS PLP yeast: -50%; Shiga toxin inh: 11; AmpC detergent: -8%; AMA1 RON2 block: inconclusive; Cycloheximide cs: -1; AmpC no deterg: 22%

What do the screens show for `CCOc1ccccc1C(=O)N(Cc1ccco1)Cc1ccco1`?
AmpC detergent: 23%

What do the screens show for `CCCNC(=O)C1CCC(Cn2c(=O)c3sccc3n(CC(=O)Nc3ccccc3C)c2=O)CC1` (centres undefined)?
AmpC detergent: 5%

How did COC(=O)N1C(=O)[C@](c2ccc(OC)cc2)(C(C)C)N1C(=O)OC do in these assays?
SARS PLP yeast: -4%; Shiga toxin inh: 14; AmpC detergent: -14%; AMA1 RON2 block: -1%; Cycloheximide cs: 10*; AmpC no deterg: 22%

Results for COc1ccc(N2CCC(CNC(=O)Nc3cccc(OC)c3)C2)cc1 (centres undefined) ?
SARS PLP yeast: 4%; Shiga toxin inh: 15; AmpC detergent: 2%; AMA1 RON2 block: inconclusive; Cycloheximide cs: -1; AmpC no deterg: 13µM*

What do the screens show for `O=C(/C=C/c1ccc(Cl)cc1Cl)Nc1cccc(S(=O)(=O)NC2=NCCCCC2)c1`?
SARS PLP yeast: -5%; Shiga toxin inh: 13*; AmpC detergent: 10%; AMA1 RON2 block: -3%; Cycloheximide cs: 26*; AmpC no deterg: -7%

How did CCn1c(CNC(=O)c2ccco2)nnc1SCC(=O)c1ccc(OC)cc1 do in these assays?
SARS PLP yeast: 0%; Shiga toxin inh: 13; AmpC detergent: 3%; AMA1 RON2 block: 10%; Cycloheximide cs: -2; AmpC no deterg: -3%

How did O=C(OCCNc1ccc(C(F)(F)F)cc1[N+](=O)[O-])c1cc2ccccc2oc1=O do in these assays?
SARS PLP yeast: -1%; Shiga toxin inh: 2; AmpC detergent: 2%; AMA1 RON2 block: 2%; Cycloheximide cs: 18*; AmpC no deterg: -12%

What do the screens show for `c1ccc(Cn2c(-c3ccco3)nc3nc4ccccc4nc32)cc1`?
SARS PLP yeast: 0%; Shiga toxin inh: 60; AmpC detergent: -19%; AMA1 RON2 block: -17%; Cycloheximide cs: 28*; AmpC no deterg: 36%

How did O=C(N/N=C/c1c[nH]c2ccccc12)c1ccc2c(c1)OCCO2 do in these assays?
SARS PLP yeast: -1%; Shiga toxin inh: 94*; AmpC detergent: -4%; AMA1 RON2 block: -3%; Cycloheximide cs: 55*; AmpC no deterg: -41%

How did CCOC(=O)Cn1cnc2c(cnn2-c2ccc(C)c(C)c2)c1=O do in these assays?
AmpC detergent: 22%

Screening results as filed in PubChem BioAssay.
